Screening data: PubChem BioAssay, National Center for Advancing Translational Sciences (NCATS)
SW480 rereplic: A quantitative high throughput screen for small molecules that induce DNA re-replication in SW480 colon adenocarcinoma cells; SW480 DNA re-replication, Hoechst DNA content imaging, 48 h; Potency, µM (top dose mostly 46.1 µM), inactives show top-dose re-replication activation, actives largely listed as activators; actives 1.8% (n = 340,000); note: % of control where 0% means no effect; nearly all actives have a fitted effect of over 55% in size
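Image-based read-out: total Hoechst fluorescence of nuclei (405 nm excitation, 500-530 nm emission), with hits raising the fraction of high-intensity nuclei. SW480 colon cells incubated 48 hr with compounds at 37 C.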
HT1080 IDH1KD tx: qHTS for induction of synthetic lethality in tumor cells producing 2HG: qHTS for the HT-1080-IDH1KD cell line; actives 2% (n = 360,000); HT-1080 IDH1 knockdown viability, ATP luminescence, 48 h; Potency, µM (doses to about 46.1 µM), without a hit: at the highest dose activity, negative = toxicity, usual class: cytotoxic;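 note: 0% = DMSO wells and -100% = cell-free medium wells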
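Knockdown cells (IDH1KD HT-1080) received compounds 2 h after plating at 750 cells/well and were kept 48 h at 37 °C in 5% FBS RPMI. A CellTiter-Glo luminescence read gave % activity for curve fitting.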
MCF10A rereplic: A quantitative high throughput screen for small molecules that induce DNA re-replication in MCF 10a normal breast cells; MCF 10A DNA re-replication, Hoechst nuclear intensity, 48 h; Potency, µM (highest dose often 46.1 µM), for the others: top-dose activity, positive = re-replication, most hits filed as activators; actives 2.9% (n = 350,000); AID 624296, 2012; note: % of control where 0% means no effect; nearly all actives have a fitted effect of over 50% in size
KB-V1 cytotox: qHTS assay for MDR1-selective chemotherapeutics: Primary screen using the drug-selected MDR subline cells KB-V1 | Potency, µM (highest dose often 46.1 µM), usual class: cytotoxic | KB-V1 MDR cells viability, CellTiter-Glo, 72 h | actives 3.4% (n = 400,000) | AID 1347076, 2019; note: % is set by controls: 0 for no effect and ±100 for the full control effect; nearly all actives have a fitted effect of over 60% in size
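qHTS viability screen in drug-selected KB-V1 MDR cells: 72 h compound treatment at 37 degrees C, ATP luminescence end point.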
HT1080-NT tox: qHTS for induction of synthetic lethality in tumor cells producing 2HG: qHTS for the HT-1080-NT fibrosarcoma cell line | HT-1080-NT fibrosarcoma viability, CellTiter-Glo ATP luminescence, 48 h | actives 1.6% (n = 360,000) | Potency, µM (titrated, usually from 46.1 µM), inactives show at the top dose activity, negative = less viability, hits mostly cytotoxic;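 note: NT is the 2HG producing partner of a matched IDH1 knockdown line; 0% = DMSO-treated cells and -100% = media-only wells without cells; nearly all actives have a fitted effect of over 55% in size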
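Compounds were tested in concentration-response format on HT-1080-NT cells for 48 hours at 37 degrees C. Cell viability came from CellTiter-Glo luminescence; curves were classified by r2, response magnitude and activity.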
KB-3-1 tox: qHTS assay for MDR1-selective chemotherapeutics: Primary screen using the parental adenocarcinoma cell KB-3-1; KB-3-1 viability, CellTiter-Glo ATP luminescence, 72 h; Potency, µM (top dose mostly 46.1 µM), usual class: cytotoxic; actives 1.4% (n = 400,000); AID 1347075, 2019; note: % is set by controls: 0 for no effect and ±100 for the full control effect; nearly all actives have a fitted effect of over 60% in size
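KB-3-1 parental drug-naive adenocarcinoma cells in DMEM/10% FBS, incubated 72 h at 37 C with pin-transferred compounds across a concentration series. Viability by CellTiter-Glo luminescence; concentration-response curves fitted after normalization.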
* = called active by the depositor; i = inactive; ? = inconclusive; . = not tested or not shown; [ ] = remark or other dose. Rows were chosen to be rich in hits. Some 8% of all compounds tested hit in one or more screens of this group. Calls come from the whole dose curve; as a rule, active = well fitted curve in the direction sought with a large enough effect; inconclusive = small, poorly fitted or top-dose-only effect, or another doubt; inactive = no such curve, though single readings can be large; an effect the other way counts as inactive or inconclusive. Potency is the fitted concentration of half-maximal effect.

SMILES | SW480 rereplic | HT1080 IDH1KD tx | MCF10A rereplic | KB-V1 cytotox | HT1080-NT tox | KB-3-1 tox
O=C(CSc1cccc2cccnc12)N/N=C/c1ccncc1 | 1.8µM* | -5% | -5% | i | -5% | i
Cc1oc2ccc(OCC(N)=O)cc2c1C(=O)OC(C)C | 8% | -27% | 0% | ? | -17% | 23µM*
COc1ccc(NC(=O)CN(C)C(=O)COc2ccccc2Cc2ccccc2)cc1 | -32% | -5% | -1% | i | 2%[9.24 µM] | i
O=S(=O)(c1ccc2nc(Nc3ccc(Br)cc3F)ccc2c1)N1CCCCC1 | . | . | . | ? | . | i
COc1ccccc1CNC(=O)c1ccccc1OC | -12% | 4% | 9.2µM* | ? | 12% | i
CCc1ccccc1NNC(=O)c1snnc1C | 12µM* | ? | ? | i | 12µM* | i
O=C(COc1ccccc1C(=O)Nc1ccccc1)Nc1cccc([N+](=O)[O-])c1 | . | . | . | i | . | ?
COc1cccc(-c2sc3cc(OC)c(OC)cc3c2-c2ccc(OCCN3CCCCC3)cc2)c1 | 6% | 16µM* | ? | i | ? | i
O=C1N/C(=C\c2ccccc2)c2ccccc21 | ? | ? | 18µM* | ? | ? | i
CCOc1ccc(OCC)c(NC(=O)c2nnn(CC(=O)Nc3ccc(C)cc3C)c2N)c1 | . | . | . | i | . | i
Cc1ccc2c(c1)C(c1ccc(F)cc1)N(C(=O)C(C)C)CC(=O)N2 (stereo not given) | . | . | . | i | . | i
CCc1n[nH]c(=S)n1/N=C/c1c(O)ccc2ccccc12 | -3% | 9% | 9% | 5.8µM* | 10% | ?
CC(=O)c1ccc(NC(=O)Cn2cc3c(n2)CCCC3)cc1 | . | . | . | i | . | i
CCOc1ccc(OCC)c(NS(=O)(=O)c2c(C(=O)N3CCCCCC3)c(C)n(C)c2C)c1 | . | . | . | i | . | i
COc1ccc(N(C)S(=O)(=O)c2cccc(C(=O)NCc3ccc(C)cc3)c2)cc1 | 3% | -11% | 8% | 6.5µM* | -10% | i
Cc1cccc(CCNc2ncnc3onc(-c4ccc(Cl)cc4)c23)c1 | . | . | . | 21µM* | . | i
CCC(C)(C)C1CCC(NC(=O)c2ccc(S(=O)(=O)N3CCOCC3)cc2)CC1 (stereo not given) | -3% | -28% | 6.5µM* | i | 1%[9.24 µM] | ?
COc1ccc(Nc2nc(C)nc3c2nnn3Cc2ccccc2Cl)c(OC)c1 | 0% | 5% | 3.3µM* | i | 0% | i
COC(=O)CSc1nc(C)cc(C(F)(F)F)c1C#N | 1% | 3% | 0% | i | 0% | i
COc1ccc(Nc2nc(C)nc3c2oc2ccccc23)c(OC)c1 | ? | 29µM* | 15µM* | i | 18µM* | i
COc1cc(OC)cc(C(=O)NCC(=O)OCc2cc(=O)oc3cc(OC)ccc23)c1 | -3% | 7% | -5% | i | 6% | i
COc1ccc(C(=O)CCN2CCN(c3ccccc3OC)CC2)cc1 | ? | 0% | 2.6µM* | i | ? | i
CCc1ccc(CNCCNC(=O)c2ccco2)cc1 | ? | -10% | 18µM* | ? | -24% | i
Nc1nc(NCC2CCCO2)nc(Nc2ccccc2)c1[N+](=O)[O-] (stereo not given) | 1% | -8% | 3% | 10µM* | 1% | i
CN1c2ccc(Cl)cc2-c2nc(SCC(=O)NCc3ccc(F)cc3)ncc2S1(=O)=O | . | . | . | i | . | i
SMILES | SW480 rereplic | HT1080 IDH1KD tx | MCF10A rereplic | KB-V1 cytotox | HT1080-NT tox | KB-3-1 tox
Cc1c([N+](=O)[O-])cc(N2C(=O)C=CC2=O)cc1[N+](=O)[O-] | 0% | 13% | 0% | i | -3% | i
N#C/C(=C(/O)COC(=O)c1ccc(O)cc1)c1nc2ccccc2[nH]1 | 7% | -16% | 6% | i | -12% | i
CN(Cc1ccccc1)Cc1nc2c(c(=O)n(C)c(=O)n2C)n1CCCc1ccccc1 | -6% | 21% | ? | 16µM* | 14% | i
Cc1ccc(NC(=O)C2CCCN2C(=O)c2cccs2)cc1C (stereo not given) | -8% | -2% | 12% | i | 5% | i
NC(=O)OC[C@@H]1[C@H](NC(=O)/C(=N/OCC(=O)O)c2csc(N)n2)C(=O)N1S(=O)(=O)O | 0% | . | 0% | . | . | .
Cc1cc(C)c(NC(=O)CCN2C(=O)c3ccccc3Sc3ncccc32)c(C)c1 | . | . | . | ? | . | i
COC(=O)c1cc(C)cc(=O)o1 | -28% | 12% | -3% | i | 4% | i
O=C(NCCN1C(=O)S/C(=C\c2ccccc2Cl)C1=O)C1=COCCO1 | ? | -21% | 7.3µM* | ? | -17% | ?
NNc1nc2c(-c3ccc(Cl)cc3)nnn2c2ccccc12 | 8.2µM* | -2% | 5.8µM* | i | 2% | i
O=C(NC(=S)Nc1ccccc1N1CCCCC1)c1ccc(-c2cccc([N+](=O)[O-])c2)o1 | -30% | 12% | 3% | i | 4% | i
Cc1ccc(NC(=O)c2c(C)oc3c2C2=NCCN2C=N3)cc1F | . | . | . | i | . | i
CCOc1cc(CNCCc2ccc(S(N)(=O)=O)cc2)cc(Cl)c1OCc1ccccc1 | ? | 18µM* | 1% | ? | 14µM* | i
CCOc1cccc(-c2cc(C(=O)Nc3ccon3)c3ccccc3n2)c1 | 2% | -23% | 8% | 16µM* | -10% | i
Cc1c(C(=O)Nc2cccc(Cl)c2)oc2ccc(S(=O)(=O)N3CCCCCC3)cc12 | . | . | . | i | . | i
COc1ccc(-n2c(SCc3ccccc3F)nc3c([nH]c4ccccc43)c2=O)cc1 | . | . | . | ? | . | i
N#CCCn1cc(C(=O)Nc2cccc(C(=O)O)c2)c(-c2ccc(Cl)cc2)n1 | 4.1µM* | -1% | 4% | i | 2% | i
